“And” between values parts separate entries of the source, which are not always exact repeats. Equal entries are not always repeated. Inconclusive results are not listed. A structure can be active in one record and inactive in another. The source made the active and inactive calls. Calls come from the whole dose curve; as a rule, active = well fitted curve in the direction sought with a large enough effect; inconclusive = small, poorly fitted or top-dose-only effect, or another doubt; inactive = no such curve, though single readings can be large; an effect the other way counts as inactive or inconclusive.
Key:
[1] = Viability qHTS for spleen associated tyrosine kinase inhibitor (SYKi) drug resistant MV4-11 cells (AID 1963824); settings: SYKi-resistant MV4-11 viability, CellTiter-Glo, 72 h; series mostly up to 45 µM; note: nearly all actives have a fitted effect of over 35% in size; note: potency is the fitted concentration of half-maximal effect
Summary of the method: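 SYK inhibitor-resistant MV4-11 AML cells, 500 per well, added to predispensed compounds and incubated 72 hr at 37 C, 5% CO2. Viability measured by CellTiter-Glo luminescence after 10 min at room temperature.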

[2] = Quantitative highthroughput screen to assess conditional lethalithy of NOMO1 cells grown in Human Plasma-Like Medium with dialyzed fetal bovine serum (HPLM+ds) (AID 1963878); settings: NOMO1 AML cells in HPLM+ds, CellTiter-Glo viability, 48 h; series mostly up to 45.8 µM; note: nearly all actives have a fitted effect of over 35% in size; note: potency is the fitted concentration of half-maximal effect;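 for Viability: 100% = DMSO wells and 0% = empty wells on each plate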
Summary of the method: (§1)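 Each medium arm—HPLM with 10% dialyzed FBS, or RPMI1640 with 5 mM glucose and 10% untreated or dialyzed FBS—was screened against an 11-point, 3-fold compound titration for 48 h at 37 °C, with CellTiter-Glo luminescence as endpoint.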

[3] = Quantitative highthroughput screen to assess conditional lethalithy of P12 Ichikawa cells grown in RPMI1640 with dialyzed fetal bovine serum (RPMI+ds) (AID 1963880); settings: ATP luminescence, 48 h; Potency: P12-Ichikawa viability; series mostly up to 45.8 µM; note: nearly all actives have a fitted effect of over 35% in size; note: potency is the fitted concentration of half-maximal effect;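 for Viability: 100% = DMSO wells and 0% = empty wells on each plate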
Summary of the method: as §1

[4] = Cellular viability qHTS for adrenocortical cancer (ACC) cell line NCI-H295R (AID 1963990); settings: CellTiter-Glo ATP luminescence, 48 h; series mostly up to 46.1 µM; note: nearly all actives have a fitted effect of over 60% in size; note: potency is the fitted concentration of half-maximal effect
Summary of the method: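 Luminescent ATP read-out (CellTiter-Glo, 20 min RT) after 48 h drug exposure of NCI-H295R cells; a titration up to 46 uM final. Data normalized to doxorubicin (100% inhibition) and DMSO (0%); 4-parameter fit gives IC50, max response.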

[5] = Quantitative highthroughput screen to assess conditional lethalithy of P12 Ichikawa cells grown in RPMI1640 with untreated serum (RPMI+s) (AID 1963881); settings: ATP luminescence, 48 h; Potency: viability; series mostly up to 45.8 µM;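 note: 100% = DMSO wells and 0% = empty wells without cells; nearly all actives have a fitted effect of over 35% in size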
Summary of the method: as §1

[6] = Quantitative highthroughput screen to assess conditional lethalithy of SEM cells grown in Human Plasma-Like Medium with dialyzed fetal bovine serum (HPLM+ds) (AID 1963882); settings: SEM B-ALL cells in HPLM+ds, CellTiter-Glo viability, 48 h; series mostly up to 45.8 µM; note: nearly all actives have a fitted effect of over 35% in size; note: potency is the fitted concentration of half-maximal effect
Summary of the method: as §1

[7] = Quantitative highthroughput screen to assess conditional lethalithy of SEM cells grown in RPMI1640 with unreated serum (RPMI+s) (AID 1963883); settings: SEM B-ALL cells, CellTiter-Glo viability, 48 h; series mostly up to 45.8 µM; note: nearly all actives have a fitted effect of over 35% in size; note: potency is the fitted concentration of half-maximal effect;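 for Viability: 100% = DMSO wells and 0% = empty wells without cells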
Summary of the method: as §1

[8] = Quantitative highthroughput screen to assess conditional lethalithy of SEM cells grown in RPMI1640 with dialyzed fetal bovine serum (RPMI+ds) (AID 1963884); settings: SEM B-ALL cells, RPMI+dialyzed FBS, CellTiter-Glo viability, 48 h; series mostly up to 45.8 µM; note: nearly all actives have a fitted effect of over 35% in size; note: potency is the fitted concentration of half-maximal effect;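 for Viability: 100% = DMSO control wells and 0% = empty wells without cells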
Summary of the method: as §1

[9] = Quantitative highthroughput screen to assess conditional lethalithy of NOMO1 cells grown in RPMI1640 with dialyzed fetal bovine serum (RPMI+ds) (AID 1963877); settings: NOMO1 in RPMI+dialyzed FBS viability, ATP luminescence, 48 h; series mostly up to 45.8 µM; note: nearly all actives have a fitted effect of over 30% in size; note: potency is the fitted concentration of half-maximal effect;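 for Viability: 100% = DMSO control wells and 0% = empty wells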
Summary of the method: as §1

[10] = Quantitative highthroughput screen to assess conditional lethalithy of P12 Ichikawa cells grown in Human Plasma-Like Medium with dialyzed fetal bovine serum (HPLM+ds) (AID 1963879); settings: ATP luminescence, 48 h; Potency: viability; series mostly up to 45.8 µM; note: nearly all actives have a fitted effect of over 35% in size
Summary of the method: as §1

[11] = Cellular viability qHTS for adrenocortical cancer (ACC) cell line SW-13 (AID 1963989); settings: SW-13 ACC cells viability, CellTiter-Glo, 48 h; activity (max response): stronger effect = lower value;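 note: cells grown in serum-free medium with ITS supplement; % is set by controls: 0 for no effect and ±100 for the full control effect; nearly all actives have a fitted effect of over 65% in size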
Summary of the method: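 SW-13 cells in ITS-supplemented serum-free DMEM were plated overnight, then exposed for 48 h at 37C to compound titrations (up to 46 uM final). Viability was read by CellTiter-Glo luminescence; four-parameter logistic fits gave IC50 and efficacy.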

CCN(CC)CCCCNc1nc2cc(Cl)c(Cl)cc2nc1-c1ccc(-c2cccs2)s1
active: Potency [1] 4.68 µM | Potency [2] 20.9 µM | Potency [3] 26.4 µM | Potency [4] 7.08 µM

Oc1cccc(-c2nc(N3CCOCC3)c3oc4ncccc4c3n2)c1
active: Potency [1] 0.525 µM | Potency [6] 15.2 µM | Potency [7] 1.91 µM | Potency [8] 7.62 µM
inactive: Potency [2] | Potency [3] | Potency [5]

Cc1ccccc1C(C(=O)NC1CCCCC1)N(C(=O)CNc1ccc(C#N)cc1)c1cccc(F)c1 (stereo not drawn)
inactive: Potency [1] | Potency [9] | Potency [2] | Potency [10] | Potency [6] | Potency [8] | activity (max response) [11] -0.757% | Potency [4]

Cc1c(C)n(Cc2ccc(-c3ccccc3C(=O)O)cc2)c2ccc(C(=O)N[C@@H](C)c3ccc([N+](=O)[O-])cc3)cc12
active: Potency [1] 20.9 µM | Potency [9] 9.35 µM | Potency [3] 10.5 µM
inactive: Potency [6] | Potency [7] | Potency [8]

O=C(O)C1CCCN(CCC=C(c2ccccc2)c2ccccc2)C1 (stereo not drawn)
inactive: Potency [1] | Potency [9] | Potency [2] | Potency [10] | Potency [3] | Potency [5] | Potency [6] | Potency [7] | Potency [8] | activity (max response) [11] -5.26% | Potency [4]

CCOC(=O)c1c(CSc2ccccc2)n(C)c2cc(Br)c(O)c(CN(C)C)c12
active: Potency [1] 10.5 µM | Potency [9] 16.6 µM
inactive: Potency [10] | Potency [6] | Potency [8]

O=C(CCc1ccc(O)cc1)c1c(O)cc(O)cc1O
inactive: Potency [1] | Potency [9] | Potency [10] | Potency [3] | Potency [5] | Potency [6] | Potency [7] | activity (max response) [11] -4.39% | Potency [4]

Cc1cn[nH]c1
inactive and 18.6 µM (active): Potency [1]
inactive: Potency [9] | Potency [10] | Potency [3] | Potency [5] | Potency [8] | activity (max response) [11] 12.7% and 11.3% | Potency [4]

Reference: PubChem BioAssay (NCATS)
